Among the data in the supplement of paper PMC10849652 are log2 fold change values, retold here.

Targets with a hit are over-represented here; the source holds about 7,900 in all. About 0.6% of all pairs of compound and target were hits. Values without a mark were called inactive.

Sequence of UniProt P98170 (P98170 whole entry, looked up): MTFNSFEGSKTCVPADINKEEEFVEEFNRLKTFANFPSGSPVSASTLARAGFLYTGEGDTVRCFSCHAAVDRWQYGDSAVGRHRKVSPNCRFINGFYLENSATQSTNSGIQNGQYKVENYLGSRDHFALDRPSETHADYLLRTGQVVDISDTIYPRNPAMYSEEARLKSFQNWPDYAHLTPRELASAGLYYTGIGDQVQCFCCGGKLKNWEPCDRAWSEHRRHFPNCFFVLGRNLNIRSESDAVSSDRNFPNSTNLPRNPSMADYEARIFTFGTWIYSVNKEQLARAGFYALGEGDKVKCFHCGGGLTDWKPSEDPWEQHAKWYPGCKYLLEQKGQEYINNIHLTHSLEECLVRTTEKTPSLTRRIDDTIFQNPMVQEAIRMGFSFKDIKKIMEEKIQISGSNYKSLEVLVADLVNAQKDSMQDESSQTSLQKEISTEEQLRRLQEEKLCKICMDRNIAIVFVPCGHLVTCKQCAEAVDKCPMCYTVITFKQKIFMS
Sequence of UniProt A0JNW5 (A0JNW5 whole entry, looked up): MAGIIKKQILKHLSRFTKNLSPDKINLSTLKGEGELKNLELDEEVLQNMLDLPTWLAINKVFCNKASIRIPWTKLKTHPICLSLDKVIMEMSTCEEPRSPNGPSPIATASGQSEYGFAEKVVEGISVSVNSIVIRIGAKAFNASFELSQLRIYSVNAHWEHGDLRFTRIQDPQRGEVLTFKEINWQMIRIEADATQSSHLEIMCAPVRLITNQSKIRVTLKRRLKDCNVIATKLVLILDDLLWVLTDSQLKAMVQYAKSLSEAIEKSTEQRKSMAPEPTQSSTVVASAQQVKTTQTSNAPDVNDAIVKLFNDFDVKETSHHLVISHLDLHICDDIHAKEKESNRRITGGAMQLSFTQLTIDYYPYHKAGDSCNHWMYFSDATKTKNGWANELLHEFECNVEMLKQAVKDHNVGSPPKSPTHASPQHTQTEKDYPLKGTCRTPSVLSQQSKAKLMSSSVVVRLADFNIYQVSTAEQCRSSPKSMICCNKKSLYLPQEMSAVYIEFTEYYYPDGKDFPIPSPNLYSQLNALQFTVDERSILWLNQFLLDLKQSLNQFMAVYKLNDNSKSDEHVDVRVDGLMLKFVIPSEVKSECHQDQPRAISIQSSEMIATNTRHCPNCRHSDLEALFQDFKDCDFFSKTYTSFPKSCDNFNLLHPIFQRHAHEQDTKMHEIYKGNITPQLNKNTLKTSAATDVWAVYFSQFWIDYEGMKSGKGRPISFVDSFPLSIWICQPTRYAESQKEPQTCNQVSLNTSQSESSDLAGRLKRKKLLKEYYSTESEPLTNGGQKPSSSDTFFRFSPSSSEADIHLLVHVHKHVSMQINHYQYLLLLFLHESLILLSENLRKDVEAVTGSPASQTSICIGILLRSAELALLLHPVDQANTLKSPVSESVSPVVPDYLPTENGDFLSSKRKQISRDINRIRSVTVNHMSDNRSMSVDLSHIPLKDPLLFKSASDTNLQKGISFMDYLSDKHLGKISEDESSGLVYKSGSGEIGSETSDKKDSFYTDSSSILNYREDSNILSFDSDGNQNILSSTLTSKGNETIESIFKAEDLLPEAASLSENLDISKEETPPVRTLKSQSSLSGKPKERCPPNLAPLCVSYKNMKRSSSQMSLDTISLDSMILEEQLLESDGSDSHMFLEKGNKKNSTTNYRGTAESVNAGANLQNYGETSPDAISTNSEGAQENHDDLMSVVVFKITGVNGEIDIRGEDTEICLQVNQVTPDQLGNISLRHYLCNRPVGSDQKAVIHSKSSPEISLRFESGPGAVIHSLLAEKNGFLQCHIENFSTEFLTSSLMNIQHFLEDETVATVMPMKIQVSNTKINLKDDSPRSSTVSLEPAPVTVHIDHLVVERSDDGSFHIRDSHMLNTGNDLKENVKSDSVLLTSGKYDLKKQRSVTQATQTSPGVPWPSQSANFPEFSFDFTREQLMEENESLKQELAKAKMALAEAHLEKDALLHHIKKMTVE
Sequence of UniProt O60784 (O60784 whole entry, looked up): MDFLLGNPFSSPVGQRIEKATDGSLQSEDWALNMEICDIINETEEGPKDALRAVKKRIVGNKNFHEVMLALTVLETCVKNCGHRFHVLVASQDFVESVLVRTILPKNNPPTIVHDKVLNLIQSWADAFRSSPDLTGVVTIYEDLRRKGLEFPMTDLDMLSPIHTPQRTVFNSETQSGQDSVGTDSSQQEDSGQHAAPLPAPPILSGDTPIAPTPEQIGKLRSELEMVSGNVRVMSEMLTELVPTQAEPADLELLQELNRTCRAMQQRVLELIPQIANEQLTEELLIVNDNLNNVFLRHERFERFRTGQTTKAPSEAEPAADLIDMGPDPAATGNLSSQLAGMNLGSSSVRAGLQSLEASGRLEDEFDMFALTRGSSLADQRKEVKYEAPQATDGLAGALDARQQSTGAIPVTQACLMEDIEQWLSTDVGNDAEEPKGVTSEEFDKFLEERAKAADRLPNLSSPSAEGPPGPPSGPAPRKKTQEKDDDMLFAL
Sequence of UniProt Q9NZ09 (Q9NZ09 whole entry, looked up): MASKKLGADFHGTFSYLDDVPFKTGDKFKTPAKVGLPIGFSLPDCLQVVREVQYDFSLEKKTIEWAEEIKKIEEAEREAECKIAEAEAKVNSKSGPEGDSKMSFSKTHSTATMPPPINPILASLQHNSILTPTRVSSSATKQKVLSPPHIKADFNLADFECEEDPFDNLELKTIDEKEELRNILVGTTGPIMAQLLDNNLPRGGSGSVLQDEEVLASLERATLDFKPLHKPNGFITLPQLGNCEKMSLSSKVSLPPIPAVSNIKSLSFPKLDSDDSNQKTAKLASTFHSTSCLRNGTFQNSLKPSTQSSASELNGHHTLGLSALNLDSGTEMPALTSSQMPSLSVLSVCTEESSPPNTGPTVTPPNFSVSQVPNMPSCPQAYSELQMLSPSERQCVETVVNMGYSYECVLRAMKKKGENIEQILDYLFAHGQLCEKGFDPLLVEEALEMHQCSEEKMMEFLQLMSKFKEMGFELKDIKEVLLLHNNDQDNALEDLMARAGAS
Sequence of UniProt Q86SZ2 (Q86SZ2 whole entry, looked up): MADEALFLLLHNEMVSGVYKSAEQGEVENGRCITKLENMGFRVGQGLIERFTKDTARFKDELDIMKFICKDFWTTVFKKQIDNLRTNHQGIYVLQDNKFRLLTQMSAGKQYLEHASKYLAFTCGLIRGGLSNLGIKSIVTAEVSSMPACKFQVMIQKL
Sequence of UniProt P07951 (P07951 whole entry, looked up): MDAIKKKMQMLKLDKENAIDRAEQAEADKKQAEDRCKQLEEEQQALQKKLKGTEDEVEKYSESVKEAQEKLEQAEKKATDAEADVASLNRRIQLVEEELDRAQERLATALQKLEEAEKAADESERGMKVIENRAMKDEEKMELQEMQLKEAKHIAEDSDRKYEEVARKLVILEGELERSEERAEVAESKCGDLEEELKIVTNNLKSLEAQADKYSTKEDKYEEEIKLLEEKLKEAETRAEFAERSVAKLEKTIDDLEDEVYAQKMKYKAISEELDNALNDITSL
Sequence of UniProt Q9H269 (Q9H269 whole entry, looked up): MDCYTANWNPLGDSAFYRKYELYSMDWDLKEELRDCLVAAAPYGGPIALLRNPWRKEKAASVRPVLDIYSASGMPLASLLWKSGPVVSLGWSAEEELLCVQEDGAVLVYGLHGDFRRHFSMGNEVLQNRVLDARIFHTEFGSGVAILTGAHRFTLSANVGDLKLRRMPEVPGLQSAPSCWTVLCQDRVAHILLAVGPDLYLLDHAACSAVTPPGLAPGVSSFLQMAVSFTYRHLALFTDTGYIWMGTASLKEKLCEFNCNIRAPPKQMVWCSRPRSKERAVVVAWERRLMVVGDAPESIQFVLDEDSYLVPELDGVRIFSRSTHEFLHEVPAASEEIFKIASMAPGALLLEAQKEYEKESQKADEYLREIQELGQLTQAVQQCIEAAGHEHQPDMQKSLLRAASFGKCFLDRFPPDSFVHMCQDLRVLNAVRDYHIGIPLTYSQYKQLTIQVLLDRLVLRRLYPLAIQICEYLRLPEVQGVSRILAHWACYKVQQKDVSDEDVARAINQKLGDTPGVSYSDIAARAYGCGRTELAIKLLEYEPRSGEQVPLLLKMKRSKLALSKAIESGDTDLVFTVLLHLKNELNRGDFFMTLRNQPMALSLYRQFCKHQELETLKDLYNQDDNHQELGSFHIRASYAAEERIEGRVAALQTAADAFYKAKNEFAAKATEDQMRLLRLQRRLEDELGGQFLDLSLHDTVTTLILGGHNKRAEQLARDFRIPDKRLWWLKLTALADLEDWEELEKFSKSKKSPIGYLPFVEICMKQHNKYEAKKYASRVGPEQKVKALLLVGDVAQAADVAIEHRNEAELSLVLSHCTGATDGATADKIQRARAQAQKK
Sequence of UniProt Q15642 (Q15642 whole entry, looked up): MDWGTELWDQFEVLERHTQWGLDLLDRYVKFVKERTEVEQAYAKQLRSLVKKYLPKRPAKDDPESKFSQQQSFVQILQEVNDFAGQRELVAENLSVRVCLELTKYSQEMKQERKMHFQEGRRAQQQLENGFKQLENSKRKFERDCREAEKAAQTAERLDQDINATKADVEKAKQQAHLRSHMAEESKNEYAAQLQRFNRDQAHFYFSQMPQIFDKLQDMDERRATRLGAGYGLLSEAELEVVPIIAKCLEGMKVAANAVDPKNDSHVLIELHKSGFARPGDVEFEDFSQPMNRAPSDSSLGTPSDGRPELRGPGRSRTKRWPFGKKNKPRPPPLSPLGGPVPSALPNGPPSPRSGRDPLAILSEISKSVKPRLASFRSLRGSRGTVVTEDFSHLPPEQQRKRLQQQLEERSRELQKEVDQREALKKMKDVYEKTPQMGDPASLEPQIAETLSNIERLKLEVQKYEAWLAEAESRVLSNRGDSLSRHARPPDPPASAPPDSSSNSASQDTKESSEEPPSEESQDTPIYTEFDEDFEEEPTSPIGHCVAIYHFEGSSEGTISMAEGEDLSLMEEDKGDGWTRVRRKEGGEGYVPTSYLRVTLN
Sequence of UniProt Q15388 (Q15388 whole entry, looked up): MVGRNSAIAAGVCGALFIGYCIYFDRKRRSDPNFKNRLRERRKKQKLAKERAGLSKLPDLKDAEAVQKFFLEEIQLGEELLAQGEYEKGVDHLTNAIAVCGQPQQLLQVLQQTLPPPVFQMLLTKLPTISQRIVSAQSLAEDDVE

Compound in the experiment: c1cn2cc(-c3ccc4cn[nH]c4c3)nc(Nc3ccc(N4CCOCC4)cc3)c2n1 [entospletinib]
The experiment is described as follows: log2 fold change, soluble protein after heating vs DMSO (PISA); higher = thermal stabilisation; K562 cells, 10 uM, 30 min; active = over 0.2 and 3.5 SD of the protein, either way, in both replicates (recomputed). The gist of the method: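 Soluble protein was quantified by TMTpro 16plex LC-MS/MS after channel sums were equalised. It was obtained as the supernatant after 21,000xg for 90 min from pooled aliquots of K562 cells (2×10^6 cells/mL, 10 μM compound, 30 min) heated for 3 min across 48°C-58°C and extracted in PBS with 0.5% NP-40 at 4°C. Thermal stability values are relative to control samples and come from duplicates. They are given as log2 fold changes.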
WDR46, A0A0G2JJL1: the log2 fold change is 0.023. In the case of UBAP2L isoform 1 (UniProt Q14157) it was -0.065. For VDAC1 (UniProt P21796) the value was -0.012; for TMTC3 (UniProt Q6ZXV5), 0.007; for UHRF1BP1L (UniProt A0JNW5), 0.012. For USP34 (UniProt Q70CQ2) the value was -0.002; for TMEM161B (UniProt Q8NDZ6), 0.016. For the target WDR47 (UniProt O94967), the log2 fold change was 0.011.

On to WDCP (UniProt Q9H6R7), for which the log2 fold change was -0.024. Regarding TOM1 isoform 2 (UniProt O60784), the log2 fold change is 0.009. For the target WNK1 isoform 7 (UniProt Q9H4A3), the log2 fold change was -0.005. For TXN2 (UniProt Q99757) the value was 0. In the case of TMEM263 (UniProt Q8WUH6) it was -0.032; in that of TPP1 (UniProt O14773), -0.018; in that of UBE2Q1 (UniProt Q7Z7E8), 0.007. For UBAP1 isoform 4 (UniProt Q9NZ09) the value was 0.005; for TMEM8A (UniProt Q9HCN3), -0.002. VPS16 (UniProt Q9H269): the log2 fold change is -0.06.

In the case of TOMM20 (UniProt Q15388), the log2 fold change was 0.069. For VWA3B isoform 6 (UniProt Q502W6) the value was -0.237; for TOMM5 isoform 2 (UniProt Q8N4H5), -0.033. With TNFRSF8 (UniProt P28908), the log2 fold change is 0.002. For USP9X (UniProt Q93008) the value was -0.01. In the case of WDR61 (UniProt Q9GZS3) it was 0.009; in that of VTI1A (UniProt Q96AJ9), 0.013. For TRAPPC6B (UniProt Q86SZ2) the value was -0.003; for TRIP10 isoform 2 (UniProt Q15642), 0.062. With WASHC3 (UniProt Q9Y3C0), the log2 fold change was 0.007. In the case of TUBA4A (UniProt C9JJQ8) it was -0.27; in that of VPS52 (UniProt Q8N1B4), 0.062.

As for UBAP2L (UniProt F8W726), the log2 fold change was -0.078. Take TPM2 (UniProt P07951): the log2 fold change was -0.069.

As for USO1 isoform 2 (UniProt O60763), the log2 fold change was -0.017. In the case of USP3 (UniProt Q9Y6I4) it was -0.003; in that of XPOT (UniProt O43592), 0.032; in that of TRABD (UniProt Q9H4I3), 0.047.

Take WDR46 (UniProt O15213): the log2 fold change was 0.01. In the case of TMEM214 (UniProt Q6NUQ4) it was -0.015. In the case of XIAP (UniProt P98170) it was -0.066.
